We go through 63 compounds from ChEMBL document CHEMBL3988442, “University of Dundee, Small-Polar-MMV Screening Library” (2021).

Out of some 48,000 compounds screened, about 13,000 (27%) showed an effect of 50% or more. This is one part of the list.

For the test, the system named is Wolbachia pipientis. In words: Anti-Wolbachia Cell-Based Screen. Particulars: 5 µM. More on the design: scale not given: in the data most compounds retested in dose-response had high values. In kind it is functional.
For `COc1cccc(-c2nccnc2C2CCN(C(C)=O)CC2)c1`, the “Percent Effect” value is reported as -11.4%. Consider `CNC(=O)C1CCN(C(=O)c2coc(COc3ccc(OC)cc3)n2)C1` (stereo not drawn), for which the “Percent Effect” value is reported as -10.95%. As to `CCn1nc(C)c(CN2CCC(c3ccc(C(=O)O)cc3)C2)c1C` (stereo not drawn), the “Percent Effect” value is reported as -3.844%.

On to `N#Cc1cn(CCCN2CCc3ccccc32)c(=O)[nH]c1=O`, for which the “Percent Effect” value is 7.257%.

On to `CCn1ncc2c1C(COCC1CC1)N(C(=O)c1ccncn1)CC2.O=C(O)C(F)(F)F` (stereo not drawn), for which the “Percent Effect” value is on record as -5.083%. As for `CCn1ncc2c1CCCC2NCc1ccc(C)s1` (stereo not drawn), the figure is -6.275%; as for `c1ccc2c(c1)CC(CNCc1ccncc1)(N1CCCCC1)C2`, -2.88%; as for `O=C(O)[C@@H]1CN(Cc2c[nH]c(CC3CCCC3)n2)C[C@H]1c1ccccn1`, -9.177%. Under `COCCN(CCOC)S(=O)(=O)N(C)Cc1ccncc1` stands 7.861%; under `CCCc1cc(CNC2CCN(c3cc(C)nc(N)n3)CC2)on1`, 82.71%. Under `CCc1noc(C(C)N2CCN(CCN3CCCC3=O)CC2)n1` (stereo not drawn) stands 113.9%; under `CC(C)[C@@H]1CN(S(=O)(=O)Cc2ccccc2)C[C@H]1NS(=O)(=O)N(C)C`, -33.69%; under `C=C(C)CN(CC)C(=O)c1cc(F)ccc1N1CCN(C)CC1`, 106.7%.

Consider `O=C(O)C(F)(F)F.O=C(O)C(F)(F)F.c1csc(CN2Cc3[nH]nc(COCC4CC4)c3C2)c1`, for which the “Percent Effect” value was -16.32%. For the compound `Cc1ccsc1-c1cc(C(=O)O)cc(S(=O)(=O)NCc2ccccn2)c1`, the “Percent Effect” value is on record as -12.11%. Under `Cc1nc(-c2cccc(C(=O)O)c2)c[nH]1` stands 12.51%. As for `Cc1noc(C)c1CNC(=O)N1CCC(CO)CC1`, the figure is -12.65%.

Consider `CN(C)Cc1noc2c1CN(Cc1ccsc1)CC2.O=C(O)C(F)(F)F.O=C(O)C(F)(F)F`, for which the “Percent Effect” value was -7.7%. As for `O=c1cc(CN2CCCC2)nc2n1CCCN(CC1CC1)C2`, the figure is 112.4%. Under `Cc1ccc(CN2CCN(c3ncccc3Cl)CC2CCO)cc1` (stereo not drawn) stands -15.14%; under `CC1(c2ncc(CN3CCN(c4ncccn4)CC3)cn2)CCCCO1` (stereo not drawn), 136.6%; under `CCN1CCCC1CN(Cc1ccoc1)CC1CCN(CCOC)CC1` (stereo not drawn), 3.887%. For the compound `CCCn1cc(C(=O)NC2CCN(CC(=O)NC3CC3)CC2)c(C)n1`, the “Percent Effect” value is -20.41%.

Regarding `CN(C)c1ncc(CN2CCC(c3nnsc3S(C)(=O)=O)CC2)cn1`, the “Percent Effect” value was -8.857%. Under `O=C(C1CCCC1)N1CCCC(c2cccc(-n3ccnc3)n2)C1` (stereo not drawn) stands 109.1%; under `CCc1cc(C(=O)N2CCCC2c2nc(C)c(CC)c(O)n2)on1` (stereo not drawn), 110.9%; under `CC1(C)Oc2ccc(NC(=O)c3ccc(=O)[nH]n3)cc2O1`, -5.037%. Take `CCN(Cc1ccoc1)C(=O)c1ccc(C)c(S(N)(=O)=O)c1`: the “Percent Effect” value is given as 0.3555%. `NC(=O)CC1CCCN(c2cncc(SCc3ccccc3)n2)C1` (stereo not drawn): the “Percent Effect” value came out at 107.6%.

Turning to `Cn1nccc1C(=O)N1CCOC(Cc2cccc(C(F)(F)F)c2)C1` (stereo not drawn), the “Percent Effect” value is -3.764%. As for `CCc1nnc2n1CC(CNCc1ccncc1)CC2` (stereo not drawn), the figure is -8.895%; as for `Cc1ccc(N2CCC(c3[nH]ncc3Cc3ccccc3)CC2)nn1`, 27.05%. As for `NC(=O)CN1CC(O)c2ccccc2S1(=O)=O` (stereo not drawn), the figure is 96.32%; as for `CCc1nnc2n1CC(CNCc1nc(-c3ccsc3)no1)CC2` (stereo not drawn), -16.4%; as for `CC(C)(O)CCc1ccc(C(=O)N2CCN(CC(F)(F)F)CC2)cc1`, 0.1309%. On to `Cc1ccc(C(=O)N2C[C@H]3CCC[C@@]3(COCc3ccncc3)C2)cn1.O=C(O)C(F)(F)F.O=C(O)C(F)(F)F`, for which the “Percent Effect” value amounted to -7.119%. Under `Cc1cnn(C2CCCN(C(=O)c3cc(C4CC4)on3)C2)c1` (stereo not drawn) stands 8.361%; under `O=C(NCCOc1ccccc1)C1NCCc2[nH]cnc21` (stereo not drawn), 9.443%; under `CC(=O)N1CCC2(CC1)C(=O)N(c1ccc(C)nc1)CCN2CC(C)C`, -6.199%.

With `O=C(O)[C@H]1CCCN1CCOc1cccc(Cl)c1`, the “Percent Effect” value was -3.257%. Under `CCC(C)N(C)CCNC(=O)c1ccccc1OCCOC` (stereo not drawn) stands 91.86%.

Regarding `Cc1noc(CN2CC(=O)N(C)c3ccccc3C2=O)n1`, the “Percent Effect” value is recorded as 12.92%. As for `Cl.O=S(=O)(N1CCCCC1)N1CCc2nc(C3CCNCC3)ncc2C1`, the figure is -9.776%; as for `Cc1n[nH]c(C)c1Sc1ccccc1NC(=O)CN1CCCC1`, 2.491%; as for `CS(=O)(=O)c1nccn1Cc1ccncc1`, -5.065%.

As for `Cc1nc2ccc(C(=O)N(CCC#N)CCC#N)cc2nc1C`, the “Percent Effect” value was determined as -2.079%.

In the case of `O=C(NCC1CC1)C1CCC2(CCN(C(=O)c3ccco3)CC2)O1` (stereo not drawn), the “Percent Effect” value came to 87.87%. As for `COCCN(C)c1ccc(NCc2cccnc2)nc1`, the figure is -2.901%.

With `CCN(Cc1nccn1C)C(=O)c1ccc(NCc2cnn(C)c2)nc1`, the “Percent Effect” value is on record as -21.14%. Under `CN1C(=O)CC(C(=O)O)C12CCN(Cc1ccc(Cl)c(Cl)c1)CC2` (stereo not drawn) stands -9.214%. `O=C(O)C(F)(F)F.O=c1ccc2c(n1CC1CCOCC1)CCN(Cc1ccoc1)CC2`: the “Percent Effect” value came out at 125.5%. With `COCCC(=O)N1CC2(CCN(Cc3ccncc3)CC2)C1`, the “Percent Effect” value is 12.72%. As to `CC(Cc1cccnc1)Nc1ncnc2cccc(F)c12` (stereo not drawn), the “Percent Effect” value is on record as -13.17%.

Take `Cc1ccc(CN2CC[C@H]3CO[C@H](CN4CCN(C)CC4)[C@H]3C2)o1.O=C(O)C(F)(F)F.O=C(O)C(F)(F)F.O=C(O)C(F)(F)F`: the “Percent Effect” value came to -46.51%. As for `CC(C)(C)CN[C@@H]1CO[C@H](CNC(=O)c2ccncc2)[C@H]1O`, the figure is -9.96%; as for `Cn1c(=O)c2c(n3ncnc13)NC(=O)CC2c1ccc(F)cc1` (stereo not drawn), 107.2%; as for `O=C(Cc1ccc(F)cc1)NCCNc1cc(N2CCCC2)ncn1`, 80.33%. On to `O=C(Cc1ccccn1)N1CCC2(CC1)CN(CC1CC1)C(=O)CO2.O=C(O)C(F)(F)F`, for which the “Percent Effect” value is recorded as 15%. `N#Cc1ccc(C(=O)N(C2CC2)C2CC(=O)NC2=O)cc1` (stereo not drawn): the “Percent Effect” value is recorded as -1.854%. Consider `CC(C)Cc1noc(CN(C)C(=O)C2COc3ccccc3C2)n1` (stereo not drawn), for which the “Percent Effect” value is -0.9273%. As for `CC(C)Cn1cncc1CNC1CCSCC1`, the “Percent Effect” value was 2.151%. Turning to `c1ccc(-c2noc(CN3CCc4cncnc4C3)n2)nc1`, the “Percent Effect” value is reported as 12.32%.

For the compound `O=C(O)C(F)(F)F.O=S(=O)(C1CC1)N1CCC2(CN(c3ccccn3)C2)C1`, the “Percent Effect” value was found to be 2.12%.
